Screening data as filed in PubChem BioAssay.
esBAF inh: inhibitors of esBAF chromatin remodeling in mouse ES cells; Bmi1-luciferase knock-in reporter, 24 h; 100% = twice the neutral-well signal; reporter increase, % at 12.5 µM; hit rate 2% among 350,000; AID 602393; in the data active = activation above about 40%; inconclusive = no clear call, values can overlap the other calls;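 also: a rise in the Bmi1 reporter signal indicates esBAF inhibition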
AF4-AF9 inh: blocks AF4 peptide binding to human AF9; hit rate 0.47% among 350,000; AlphaScreen, biotin-AF4 peptide binding to FLAG-AF9; AID 651704; P42568; inhibition, % at 10 µM;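 active = every replicate reaching a set inhibition limit, whatever the replicate mean, cut at about 25% in these data; inconclusive = mean inhibition reaches that limit but some replicates miss it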
Target sequence (P42568 whole entry, looked up): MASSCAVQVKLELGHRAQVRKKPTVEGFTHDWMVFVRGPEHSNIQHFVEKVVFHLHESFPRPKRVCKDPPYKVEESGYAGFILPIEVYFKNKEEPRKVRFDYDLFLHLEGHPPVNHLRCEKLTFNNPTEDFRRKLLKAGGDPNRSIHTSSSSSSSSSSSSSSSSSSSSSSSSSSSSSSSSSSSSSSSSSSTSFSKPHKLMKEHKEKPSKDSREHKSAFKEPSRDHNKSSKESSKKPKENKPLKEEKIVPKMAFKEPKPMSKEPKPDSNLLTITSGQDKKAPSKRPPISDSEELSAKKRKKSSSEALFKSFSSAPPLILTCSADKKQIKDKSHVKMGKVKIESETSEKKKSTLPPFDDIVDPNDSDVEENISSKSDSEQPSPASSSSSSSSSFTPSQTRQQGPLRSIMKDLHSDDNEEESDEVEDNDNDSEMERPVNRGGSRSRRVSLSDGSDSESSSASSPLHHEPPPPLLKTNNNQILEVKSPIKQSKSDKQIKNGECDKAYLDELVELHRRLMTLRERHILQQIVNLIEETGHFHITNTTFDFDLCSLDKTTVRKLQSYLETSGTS
MITF TRPM1 HTS: MITF TRPM1 promoter activation in melanoma cells. activation, % at 12.5 µM. hit rate 0.75% among 300,000. SK-MEL-5 TRPM1-promoter luciferase, 24 h; % of positive control, neutral wells = 0. AID 588334;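 active = mean activation of at least 80% with every replicate also reaching 80%; inconclusive = mean reaches 80% but some replicate falls short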
SMARCA2 activ: SMARCA2 function activation, primary screen; hit rate 1% among 370,000; activation, % at 9.1 µM; MG213 cells, MMTV-luciferase reporter, dexamethasone, overnight; in the data active = activation above about 7.8%
FGF22 binding: FGF22 (human) thermal shift binding | Q9HCT0 | recombinant FGF22 thermal shift, SYPRO orange fluorescence; percent of sucrose octasulfate shift, DMSO zero | activity (Tm shift, normalised), % at 9.99 µM | hit rate 1.5% among 340,000;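 active = mean Tm shift, scaled 0 neutral to 100 positive control, at about 1.3% or above, every replicate too, limit read from the data; inconclusive = no clear call, values can overlap the other calls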
Target sequence (Q9HCT0 whole entry, looked up): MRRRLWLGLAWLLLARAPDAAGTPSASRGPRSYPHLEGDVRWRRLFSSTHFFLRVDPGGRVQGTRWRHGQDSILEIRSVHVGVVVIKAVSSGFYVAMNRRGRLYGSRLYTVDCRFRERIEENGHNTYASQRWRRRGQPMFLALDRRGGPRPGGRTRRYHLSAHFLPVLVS
Wnt act: activates Wnt/beta-catenin signaling in a reporter cell assay; activation, % at 9.35 µM; activator, plate reader; hit rate 1.2% among 300,000; in the data active = activation above about 30%, passing the limit was not always enough; inconclusive = no clear call, values can overlap the other calls
Each line names hits and unclear results; the compound was inactive in the other large screens; ! = a repeat was not active. Only some compounds are listed: those with a hit (about 4.3% of all), similar ones and a draw of the others.

CCN(C(=O)COC(=O)c1ccccc1O)c1nc2ccccc2s1	FGF22 binding 43 (no result: esBAF inh)
O=C(O)CSc1nnc(Nc2ccccc2)n1-c1ccccc1	FGF22 binding 44 (no result: esBAF inh)
O=C(O)CSc1ccc(Oc2ccc(SCC(=O)O)cc2)cc1	FGF22 binding 43.1 (no result: Wnt act)
COc1ccc(S(=O)(=O)Nc2ccc3c(c2)C(=O)N([C@@H](C)CO)C[C@@H](C)[C@H](CN(C)C(=O)c2ccccc2)OCCCC[C@@H](C)O3)cc1	none (no result: MITF TRPM1 HTS, SMARCA2 activ, Wnt act)
C/C(=N\NC(=O)c1ccc2c(c1)OCO2)c1ccc2c(c1)OCO2	esBAF inh 52
O=C(NC1CCCCCC1)C(=O)NC1CC1	none (no result: MITF TRPM1 HTS)
CCCc1cn(CC[C@H]2CC[C@H](NC(=O)C3CCOCC3)[C@H](CO)O2)nn1	none (no result: MITF TRPM1 HTS, SMARCA2 activ, Wnt act)
Cc1ccc(-c2nc(NC(=O)CSc3nnnn3-c3ccccc3)ns2)cc1	esBAF inh 84 (no result: AF4-AF9 inh, FGF22 binding)
Cc1cccc(NCc2nc3ccccc3n2C)c1	esBAF inh 61 (no result: AF4-AF9 inh, FGF22 binding, Wnt act)
CSc1nnc2c(n1)OC(c1ccc(C(=O)O)cc1)N(C(C)=O)c1ccccc1-2 (stereo not drawn)	none
Cc1ccc(C(=O)CSc2nnc3n2CCCCC3)s1	esBAF inh 64.8 (no result: FGF22 binding)
O=C(NC(=O)c1csnn1)Nc1ccccc1Cl	esBAF inh 50
CCCNC(=O)C[C@@H]1CC[C@@H]2[C@H](COc3ccc(NC(=O)c4ccc(C(F)(F)F)cc4)cc3C(=O)N2C)O1	none (no result: MITF TRPM1 HTS, SMARCA2 activ, Wnt act)
COc1ccc([C@H]2Cc3cc(O)cc(O)c3C(=O)O2)cc1O	Wnt act 41
CCN(CCS(=O)(=O)c1ccc(Cl)cc1)C(=O)Nc1ccccc1	none (no result: MITF TRPM1 HTS)
O=C(Cn1nnc(-c2ccccc2)n1)NCc1cccs1	none (no result: AF4-AF9 inh, FGF22 binding, Wnt act)
Cc1ccccc1NC(=O)c1ccc2ccccc2c1	esBAF inh 45
CCOC(=O)CC(NC(=O)c1cccc2c1C(=O)N(Cc1cccnc1)C2)c1ccc(OCC)c(OC)c1 (stereo not drawn)	FGF22 binding 43
C[C@H](CO)N1C[C@H](C)[C@@H](CN(C)C(=O)Nc2ccc(F)cc2)Oc2c(NC(=O)C3CCCCC3)cccc2C1=O	none (no result: MITF TRPM1 HTS, SMARCA2 activ, Wnt act)
C/C(=N/NC(=O)c1ccncc1)c1ccc(NC(=O)c2ccc(Cl)cc2Cl)cc1	MITF TRPM1 HTS 88 (no result: esBAF inh)
Cc1ccc2c(c1)c(C)c(C)n2CC(O)Cn1nnc2ccccc21 (stereo not drawn)	esBAF inh 63.5, Wnt act inconclusive (no result: AF4-AF9 inh, MITF TRPM1 HTS, FGF22 binding)
C[C@@H]1CCCCO[C@@H](CN(C)S(=O)(=O)c2ccccc2)[C@H](C)CN([C@@H](C)CO)C(=O)c2cc(NC(=O)Nc3ccccc3)ccc2O1	FGF22 binding 2.0 (no result: MITF TRPM1 HTS, SMARCA2 activ, Wnt act)
CCc1ccc(OCC(=O)NC2CCCCC2)c(Br)c1	esBAF inh inconclusive, MITF TRPM1 HTS 101
Clc1nnc(NC2CCCCC2)c(Cl)c1Cl	FGF22 binding 43.1 (no result: esBAF inh, MITF TRPM1 HTS)
Cc1onc(C(=O)NN)c1C(=O)Nc1ncc(C(F)(F)F)cc1Cl	FGF22 binding 43
COC(=O)C(Cc1c[nH]c2ccccc12)NC(=O)c1ccc2nc[nH]c2c1 (stereo not drawn)	esBAF inh 77, Wnt act 36
C[C@@H]1CN([C@@H](C)CO)C(=O)Cc2cc(NS(=O)(=O)c3ccc(Cl)cc3)ccc2O[C@@H]1CN(C)S(=O)(=O)c1cccs1	none (no result: MITF TRPM1 HTS, SMARCA2 activ, Wnt act)
CCNC(=O)O[C@@H]1C=C[C@@H](C#Cc2ccc(C(C)(C)C)cc2)O[C@@H]1COC(C)=O	none (no result: esBAF inh, MITF TRPM1 HTS)
O=C(COc1ccc(Cl)cc1Cl)c1ccc[nH]1	esBAF inh inconclusive, Wnt act 33
O=C(COc1ccccc1O)Nc1ccccc1Cl	esBAF inh 52 (no result: AF4-AF9 inh, FGF22 binding, Wnt act)
C[C@H](CO)N1C[C@H](C)[C@H](CN(C)Cc2ccc3c(c2)OCO3)Oc2c(NC(=O)c3ccc(-c4nccs4)cc3)cccc2C1=O	none (no result: MITF TRPM1 HTS, SMARCA2 activ, Wnt act)
COc1ccc(N=Cc2c(O)[nH]c3ccccc23)cc1	Wnt act 59 (no result: AF4-AF9 inh, FGF22 binding)
CC1C(=O)N(Cc2cn(CCC3OCCCO3)nn2)CCS(=O)(=O)N1Cc1ccc(-c2ccccc2)cc1 (stereo not drawn)	none (no result: MITF TRPM1 HTS)
CC1=CC(C)(C)n2c(O)c(N=N)c3cc(C)cc1c32	AF4-AF9 inh 26 (no result: esBAF inh)
CN1CCN(CCCN2c3ccccc3Sc3ccc(C(F)(F)F)cc32)CC1	AF4-AF9 inh 27!
CCOC(=O)Nc1ccc2c(c1)C(=NO)c1ccccc1-2	Wnt act 55 (no result: esBAF inh)
O=C(N/N=C/c1cccc(O)c1)c1ccc(COc2ccc3c(c2)CCC3)o1	esBAF inh 52 (no result: AF4-AF9 inh, FGF22 binding, Wnt act)
O=C(CN1CCCC(O)C1)N1c2ccccc2Sc2ccc(C(F)(F)F)cc21 (stereo not drawn)	none (no result: AF4-AF9 inh, FGF22 binding, Wnt act)
Nc1ccc2oc(-c3ccc4nc[nH]c4c3)nc2c1	none (no result: AF4-AF9 inh, MITF TRPM1 HTS, FGF22 binding)
COCCNC[C@H]1[C@@H](c2ccccc2)[C@@H](CO)N1c1nc(C)c(C)s1	none (no result: MITF TRPM1 HTS, SMARCA2 activ, Wnt act)
Cc1ccc(NCc2nc3ccccc3n2C)c(C)c1	Wnt act 40
O=C(NCC[C@@H]1CC[C@H](NC(=O)c2cccnc2)[C@@H](CO)O1)Nc1ccc(Cl)cc1	none (no result: MITF TRPM1 HTS, SMARCA2 activ, Wnt act)
CCOC(=O)C1=C(COC(=O)c2cccc(Br)c2)NC(=O)NC1C (stereo not drawn)	none
COc1ccc([C@@H]2CC(=O)c3c(O)cc(O[C@@H]4OC(CO[C@@H]5OC(C)[C@H](O)[C@H](O)C5O)[C@@H](O)[C@@H](O)C4O)cc3O2)cc1O (stereo partly drawn)	none
Cc1ccc2c(c1)NC(=O)c1cc([N+](=O)[O-])ccc1O2	none (no result: esBAF inh)
c1ccc(Cn2nc(-c3ccccc3)nc2-c2ccccc2)cc1	none (no result: esBAF inh, AF4-AF9 inh, FGF22 binding, Wnt act)
Cc1ccc(C)c(NC(=O)c2ccc3ccccc3n2)c1	none (no result: AF4-AF9 inh, FGF22 binding)
O=C(NCC1CCCO1)C(c1ccc(F)cc1)N(Cc1ccc2c(c1)OCO2)C(=O)c1ccc(CN2CCOCC2)o1 (stereo not drawn)	FGF22 binding 43.0
C=CC(=O)Nc1cccc(Oc2cc(Cl)nc3[nH]ccc23)c1	none (no result: AF4-AF9 inh)
Cc1ccc(Sc2c([N+](=O)[O-])c(=O)n(C)c3ccccc23)cc1	Wnt act 32.3 (no result: MITF TRPM1 HTS)
COc1ccc(C)cc1NC(=O)n1ncc2c(C)cccc21	none
CC1CCCCC1NC(=O)Cn1nc(-c2ccccc2)ccc1=O (stereo not drawn)	AF4-AF9 inh 27
C[C@H](CO)N1C[C@H](C)[C@H](CN(C)S(=O)(=O)c2ccc(F)cc2)Oc2ccc(NC(=O)C3CCCCC3)cc2C1=O	none (no result: MITF TRPM1 HTS, SMARCA2 activ, Wnt act)
CCOC(=O)c1c(NC(=O)/C=C/C(=O)O)sc(C)c1-c1ccc(C(C)(C)C)cc1	FGF22 binding 1.7 (no result: esBAF inh)
O=C(/C=C/c1ccc(Cl)cc1Cl)c1ccc[nH]1	none (no result: Wnt act)
N#Cc1ccc(C#Cc2ccc3oc4ccccc4c(=O)c3c2)cc1	none
O=C(/C=C/c1ccc(N2CCCCC2)c([N+](=O)[O-])c1)c1ccc(O)cc1	esBAF inh 60.3, FGF22 binding 43.1, Wnt act inconclusive
O=C(COc1ccc(F)cc1Cl)NC1CCCCCC1	esBAF inh inconclusive, MITF TRPM1 HTS inconclusive, Wnt act 40
